Potency and affinity values are given separately. Inconclusive results are not listed. A call without a number means that no potency is given here. The source made the active and inactive calls.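 Rule for the calls: active = compound whose fitted half-maximal inhibition concentration is at most triple the top dose in every replicate run; inconclusive = runs disagree, or flat partial inhibition, or poor curve fit; inactive = every run inactive: flat, opposite effect, or too weak.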
biological target: Cyclin-dependent kinase 5 activator 1 (Homo sapiens) + Cyclin-dependent kinase 5 (Homo sapiens) (UniProt Q15078+Q00535); test: human CDK5 activity blockade – biochemical, microfluidic mobility shift, dry powder, selectivity assay for GSK-3 alpha inhibitor project, dose response (AID 588430); conditions: CDK5-p25 kinase, Caliper mobility shift, peptide conversion; series mostly up to 35 µM
Sequence (Q00535 whole entry, looked up): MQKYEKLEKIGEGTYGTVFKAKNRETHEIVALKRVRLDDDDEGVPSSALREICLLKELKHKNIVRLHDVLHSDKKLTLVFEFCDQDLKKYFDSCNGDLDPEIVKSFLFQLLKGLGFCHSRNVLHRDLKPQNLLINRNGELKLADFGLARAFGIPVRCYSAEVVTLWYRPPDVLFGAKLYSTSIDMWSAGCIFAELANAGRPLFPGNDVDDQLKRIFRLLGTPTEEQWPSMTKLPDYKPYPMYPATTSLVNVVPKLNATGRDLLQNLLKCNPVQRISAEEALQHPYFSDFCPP
Sequence (Q15078 whole entry, looked up): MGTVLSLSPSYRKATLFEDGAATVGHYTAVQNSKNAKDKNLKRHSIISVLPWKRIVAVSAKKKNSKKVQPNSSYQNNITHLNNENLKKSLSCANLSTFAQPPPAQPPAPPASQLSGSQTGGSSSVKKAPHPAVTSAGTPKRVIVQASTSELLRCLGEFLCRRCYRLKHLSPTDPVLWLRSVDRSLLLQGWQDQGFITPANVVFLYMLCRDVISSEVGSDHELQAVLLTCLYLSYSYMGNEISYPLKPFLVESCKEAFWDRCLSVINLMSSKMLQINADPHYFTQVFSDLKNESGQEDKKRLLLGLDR

Row | SMILES | outcome
1 | CN(C)Cc1c(C(=O)N/N=C/c2ccncc2)nnn1-c1nonc1N | inactive
2 | Nc1nc(NCCCN2CCOCC2)nc(Nc2cccc(Cl)c2)c1[N+](=O)[O-] | inactive
3 | Fc1ccc(CSc2nnc(-c3ccncc3)o2)cc1 | inactive
4 | COc1ccc(OC)c(/C=N/NC(=O)c2nnn(-c3nonc3N)c2-c2cccs2)c1 | inactive
5 | CCOC(=O)c1ccc2ncc(C(=O)OCC)c(Nc3ccc(N4CCOCC4)cc3)c2c1 | inactive
6 | O=C(Nc1ccsc1C(=O)NC1CCCCC1)c1ccc(F)cc1 | inactive
7 | c1ccc(-c2nc(NCCCn3ccnc3)c3ccccc3n2)cc1 | inactive
8 | Nc1nonc1-n1nnc(C(=O)N/N=C/c2ccccc2Cl)c1CN1CCOCC1 | inactive

From PubChem BioAssay AID588430 (Broad Institute, 2011)
